# Measurements taken from PubChem BioAssay AID504332 (National Center for Advancing Translational Sciences (NCATS), 2011).
# The campaign covered roughly 350,000 compounds. About 31,000 (8.9%) were called active. A call without a number means that no potency is given here. About 15% were inconclusive and are not listed. This is one part of a sample in which actives are shown more often than they occur. More than one record can exist for a structure, and the calls need not agree. A number with no mark means an inactive call. The call rests on the fitted dose curve; in most records, active means well fitted inhibition curve with a large enough effect; inconclusive means small, poorly fitted or top-dose-only effect; inactive means no such curve, though single readings can be large or run the other way.
# Target: Histone-lysine N-methyltransferase EHMT2 (Homo sapiens) (UniProt Q96KQ7)
# Experiment: qHTS Assay for Inhibitors of Histone Lysine Methyltransferase G9a; further: nearly all actives have a fitted effect of over 75% in size
# Conditions: G9a H3K9 monomethylation, AlphaScreen, 2 h; series mostly up to 59 µM
# Procedure, shortened: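 Readings reflect AlphaScreen signal from monomethyl-H3K9 antibody detection. HMT at 20 nM; substrate b-H3K9 500 nM; cofactor SAM 20 uM; 2 h RT reaction; compounds tested as titrations in qHTS with 15 min preincubation.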
# Potency means the concentration at half of the fitted maximal effect.
# Sequence of Histone-lysine N-methyltransferase EHMT2 (Homo sapiens) (Q96KQ7 913-1193 limits assumed): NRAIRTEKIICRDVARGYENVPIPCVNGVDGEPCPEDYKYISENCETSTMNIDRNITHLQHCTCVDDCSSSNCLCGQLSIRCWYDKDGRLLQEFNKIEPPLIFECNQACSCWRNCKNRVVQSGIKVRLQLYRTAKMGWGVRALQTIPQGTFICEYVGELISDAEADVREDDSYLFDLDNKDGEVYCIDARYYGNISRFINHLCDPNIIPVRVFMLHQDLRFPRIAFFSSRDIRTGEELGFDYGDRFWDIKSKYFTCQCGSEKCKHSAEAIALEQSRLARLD
Compound,Potency,"activity, negative = inhibition"
O=C(CSc1nnc(-c2ccncc2)n1C1CCCCC1)Nc1ccccc1,inactive,
Cc1ccccc1NC(=O)CSc1nc2ccc(Nc3nc(N4CCOCC4)nc(N4CCOCC4)n3)cc2s1,inactive,
CON(C)S(=O)(=O)c1ccc2c(c1)NC(=O)C1CCCN21 (stereo not given),25.1 µM (active),
Cc1cc2c(=O)n(CC(=O)NCC(=O)Nc3ccc(C(C)C)cc3)cnc2s1,inactive,
N#Cc1c(Cl)nc(-c2cccnc2)nc1-c1ccccc1,,-10.7% [at 2.33 µM]
CCOc1ccc(NC(=O)C2CC(=O)N=C(N)S2)cc1 (stereo not given),inactive,
COc1cccc(-c2cc(C(=O)Nc3ccc(C)cc3)[nH]n2)c1,inactive,
N/C(=N\OC(=O)N1c2ccccc2Sc2ccccc21)c1ccc(Br)cc1,50.1 µM (active),
CCN(c1ccccc1)S(=O)(=O)c1cc(C(=O)NCc2ccccn2)ccc1C,inactive,
Nc1ccc(-c2nnc(-c3ccccc3)o2)cc1,inactive,
COc1ccc(C(=O)/C=C/Nc2ccccn2)cc1,inactive,
Cc1occc1C(=O)Nc1nnc(-c2ccncc2)s1,,-37.1% [at 12.7 µM]
Cc1cccc(NC(=O)CSc2nnc(CNC(=O)c3cccc(C)c3)n2-c2ccccc2)c1,inactive,
Cc1ccc(NS(=O)(=O)c2ccc(C)c(NC(=O)COc3ccc4ccccc4c3)c2)c(C)c1,35.5 µM (active),
CC(C)(C)OC(=O)NCCCCCNC(=O)c1nc[nH]c1C(=O)NCc1ccccc1,,24.5% [at 2.33 µM]
CCN(c1ccc(Cl)cc1)S(=O)(=O)c1nnc(NC(=O)c2ccco2)s1,inactive,
O=C(NC1CC(=O)N(c2ccc(F)cc2)C1)c1ccc(S(=O)(=O)N2CCCC2)cc1 (stereo not given),inactive,
O=C(Nc1ccc(S(=O)(=O)NCC2CCCO2)cc1)c1ccc(F)cc1 (stereo not given),inactive,
Cc1cc(C)nc(S/C=C/C(=O)c2ccccc2)n1,22.4 µM (active),
O=C(Cc1ccccc1)NNS(=O)(=O)c1ccc([N+](=O)[O-])cc1,inactive,
COc1ccc(CNc2nc(-c3ccc(Cl)cc3)nn2S(=O)(=O)c2ccc(C)cc2)cc1,inactive,
COc1ccc(Cn2ccnc2SCC(=O)NCc2ccco2)cc1,inactive,
CCOc1ccccc1NS(=O)(=O)c1cc2c3c(c1)C(C)C(=O)N3CCC2 (stereo not given),inactive,
O=C(NCCc1c[nH]c2ccccc12)C(=O)NCC1CCCO1 (stereo not given),inactive,

Compound,Potency,"activity, negative = inhibition"
CCc1nnc(SCC(=O)Nc2cc(OC)ccc2OC)nc1CC,inactive,
CC(=O)c1ccc(S(=O)(=O)NC2CC(=O)N(c3ccc4c(c3)OCCO4)C2)cc1 (stereo not given),inactive,
COc1ccccc1/C=C/C1=NC(=C\N(C)C)/C(=O)O1,inactive,
COc1ccccc1CNc1ccc(-c2nc(-c3ccccc3C)no2)cc1[N+](=O)[O-],inactive,
COc1ccccc1/C=C/C(=O)NC(=S)N1CCOCC1,,7.72% [at 102 µM]
Cc1cccc(C)c1N1CCN(S(=O)(=O)N2CCCCC2)CC1,inactive,
Cc1cccc(CS(=O)(=O)c2ncc(Cl)c(C(=O)Nc3ccc(F)cc3)n2)c1,28.2 µM (active),
O=C(NCc1ccccc1Cl)C1=Cc2cc(Br)ccc2OC1,inactive,
CCOC(=O)C1=C(C)NC2=C(C(=O)CC(C)(C)C2)C1c1ccsc1 (stereo not given),,1.73% [at 12.7 µM]
COc1ccc(/C=N/Nc2ccccc2C(=O)O)cc1,79.4 µM (active),
COc1ccc2nc(Nc3nc(-c4cc5ccccc5oc4=O)cs3)sc2c1,inactive,
CN(C(=O)COC(=O)Cn1cnc2c1c(=O)n(C)c(=O)n2C)C1(C#N)CCCCC1,,24% [at 12.7 µM]
COc1ccc(NC(=O)c2ccc3nc(C(C)C)oc3c2)cc1OC,inactive,
CCN(C(=O)CSc1nnc(C)n2c1cc1occc12)c1ccccc1,inactive,
COc1ccc(OCC(=O)N2CCOCC2)cc1,,6.34% [at 12.7 µM]
CCc1ccccc1NC(=O)c1cnn(-c2ccc(F)cc2)c1C1CCNCC1,inactive,
S=C(NN=C1CCN(Cc2ccccc2)CC1)NC1CCCCC1,50.1 µM (active),
COC(=O)c1ccc(CSc2nncn2N)cc1,,-2.99% [at 102 µM]
O=C(O)CCC(=O)NCc1ccc(C(=O)O)cc1,inactive,
CCCc1nc2c([nH]1)C(c1cccnc1)C(C#N)=C(N)O2 (stereo not given),inactive,
COc1cccc(-n2c(=O)c3c(C)c(C(=O)N(C)C)sc3n(Cc3cccc(C)c3)c2=O)c1,inactive,
Cc1cc(C)c2nc(-c3ccco3)cc(C(=O)O)c2c1,10 µM (active),
CC(=O)N1CCc2c(sc(NC(=O)CCS(=O)(=O)c3ccccc3)c2C#N)C1,,2.65% [at 102 µM]
NC(=O)C1CCN(C(=O)c2cccc(NC(=O)c3nsc4ccccc34)c2)CC1,inactive,

Compound,Potency,"activity, negative = inhibition"
O=c1[nH][nH]c(=O)c2cc(N3CCCC3)ccc12,,-1.28% [at 102 µM]
COc1ccc(C(=O)NCC2CCCN2S(=O)(=O)c2cccs2)cc1OC (stereo not given),,4.75% [at 102 µM]
CC(C)Cn1c(N)c(C(=O)NCc2cccs2)c2nc3ccccc3nc21,inactive,
COc1ccc(C(=O)NC2CC2)cc1OC1CCN(Cc2ccc(SC)cc2)CC1,inactive,
Cc1ccc(-n2nc(-c3ccco3)cc2C(=O)NCc2cccnc2)cc1,2.51 µM (active),
O=C(NC1CC(=O)N(c2ccc(Cl)cc2)C1)C1CCCC1 (stereo not given),inactive,
COc1ccccc1Cc1nc2ccccc2nc1SCC(=O)N1CCCc2ccccc21,inactive,
CCOC(=O)CN1C(=O)C(O)(CC(=O)c2ccccn2)c2ccccc21 (stereo not given),inactive,
CCOC(=O)c1c(C)[nH]c(C)c1S(=O)(=O)NCC(=O)NCc1cccc(C)c1,inactive,
CCOc1cccc(-c2nnc(SCC(=O)NC3CC3)n2C)c1,,-2.25% [at 102 µM]
Cc1ccn(CCC(=O)N2c3ccccc3CC2C)n1 (stereo not given),inactive,
CCn1cc(C(=O)Nc2cc(C)ccc2C)c(=O)c2ccc(C)nc21,inactive,
CCOC(=O)c1ccc(NC(=O)c2csc3c2CCCCC3)cc1,inactive,
COC(=O)c1ccc(NC(=O)CSc2nnc(C3CC3)n2C)cc1,,18.2% [at 102 µM]
CCOc1cc(N2CCOCC2)c(OCC)cc1NC(=O)COc1cccc2cccnc12,inactive,
CC(Oc1ccc(F)cc1)C(=O)Nc1cc(S(=O)(=O)N2CCOCC2)ccc1N1CCN(C)CC1 (stereo not given),11.2 µM (active),
O=C(CSc1nnc(CNC(=O)c2ccc(F)cc2)o1)Nc1ccc2c(c1)OCO2,inactive,
COc1ccc(Cl)cc1C(=O)NNC(=S)NC1CCCC1,inactive,
O=C(Cc1ccccc1)Nc1sc2c(c1C(=O)Nc1ccc(Br)cc1)CCC2,inactive,
CCc1ccc(N(C(=O)c2csnn2)C(C(=O)NC2CCCCC2)c2cccnc2)cc1 (stereo not given),inactive,
O=C(CSc1nnc(-c2cnccn2)n1Cc1ccco1)c1ccc(Cl)c(Cl)c1,50.1 µM (active),
CCC(=O)Nc1sc(C(=O)N2CCCCC2)c(C)c1C#N,inactive,
CCOc1ccc(CCNC(=O)CSc2cc(=O)n(C)c3ccc(Cl)cc23)cc1OCC,inactive,
CCOC(=O)C1CCN(c2ccc(C(=O)O)cc2[N+](=O)[O-])CC1,inactive,

Compound,Potency,"activity, negative = inhibition"
S=c1[nH]nc(NCCc2ccccc2)s1,0.316 µM (active),
O=C(/C=C/c1c(Cl)cccc1Cl)NCc1ccccc1,inactive,
Cc1ccc2c(c1)c1ncn(Cc3ccc(F)cc3)c(=O)c1n2C,inactive,
c1ccc(C(c2ccccc2)N2CCN(Cc3nnnn3C3CCCCC3)CC2)cc1,inactive,
Cc1cccc(CSc2nc3c(c(=O)n2C)SCC3)c1,50.1 µM (active),
Cc1ccc(-n2c(SCC(=O)Nc3cccc(F)c3)nc3c(oc4ccccc43)c2=O)cc1C,inactive,
CC1CCN(C(=O)Cn2c(=O)n(-c3ccc(Cl)cc3)c(=O)c3c4c(sc32)CCC4)CC1,inactive,
COc1ccc(/C=C/C(=O)c2ccc(OC)cc2O)cc1,inactive,
CC(Oc1cccc(Cl)c1)C(=O)Nc1ccc(S(=O)(=O)Nc2ncccn2)cc1 (stereo not given),35.5 µM (active),
CC(=O)Cn1cnc2c(cnn2-c2ccccc2)c1=O,inactive,
CCOC(=O)c1sc(NC(=O)CSc2n[nH]c(CC)n2)nc1C,inactive,
CCCn1c(=O)c2[nH]c(-c3ccc(OCC(=O)NCCN)cc3)nc2n(CCC)c1=O,14.1 µM (active),32.3% [at 12.7 µM]
CN1/C(=C\C(=O)c2cccnc2Cl)C(C)(C)c2ccccc21,inactive,
O=C(O)CS/C(=C\c1ccc(F)cc1)c1nc2ccccc2s1,,-4.8% [at 102 µM]
CC1CCCN(C(=O)CN2C(=O)c3ccccc3S2(=O)=O)C1 (stereo not given),,6.05% [at 2.33 µM]
O=C(Nc1ccccc1Cl)N1CCC(CN2CCCCC2)CC1,inactive,
COc1ccc(C(=O)NC(=S)NNC(=O)CCc2ccccc2)cc1,,28.9% [at 0.0925 µM]
N#Cc1c(NC(=O)c2ccc(N3CCOCC3)c([N+](=O)[O-])c2)sc2c1CCCC2,inactive,
CCCn1c(=N)n(CC(O)COc2ccccc2OC)c2ccccc21 (stereo not given),inactive,
CC(C)n1c(SCC(=O)Nc2ccccc2N2CCCCC2)nc2c1c(=O)n(C)c(=O)n2C,inactive,
Cn1c(SCC(=O)c2cccs2)nnc1-c1ccco1,50.1 µM (active),
COc1ccc(C(=O)NCC(c2ccco2)N2CCc3ccccc32)cc1OC (stereo not given),,-2.6% [at 0.501 µM]
